Hits are enriched below; roughly 4.3% of the tested compounds scored in any of these assays.
MazF activator – increases E. coli MazEF RNase cleavage of RNA; P0AE70; FAM/BHQ RNA-DNA oligo cleavage fluorescence, 5 h; activation, % at 20 µM; actives 0.32% (n = 350,000); in the data active = activation above about 50%
Autofluor counter – compound fluorescence in toxin protease inhibitor counterscreen; compound autofluorescence counterscreen, microsphere flow cytometry; active compounds read high; fluorescence intensity (concentration not given with the values); actives 3.1% (n = 360,000); in the data active = fluorescence intensity above about 16000; inconclusive = no clear call, values can overlap the other calls
Anthrax LF inh2 – anthrax lethal factor protease inhibition; inhibition, % at 10 µM; multiplex microsphere protease cleavage assay, LF; AID 588501; actives 0.12% (n = 360,000); P15917; note: plate controls were buffer without enzyme for full effect and enzyme alone for no effect
Target sequence (P15917 whole entry, looked up): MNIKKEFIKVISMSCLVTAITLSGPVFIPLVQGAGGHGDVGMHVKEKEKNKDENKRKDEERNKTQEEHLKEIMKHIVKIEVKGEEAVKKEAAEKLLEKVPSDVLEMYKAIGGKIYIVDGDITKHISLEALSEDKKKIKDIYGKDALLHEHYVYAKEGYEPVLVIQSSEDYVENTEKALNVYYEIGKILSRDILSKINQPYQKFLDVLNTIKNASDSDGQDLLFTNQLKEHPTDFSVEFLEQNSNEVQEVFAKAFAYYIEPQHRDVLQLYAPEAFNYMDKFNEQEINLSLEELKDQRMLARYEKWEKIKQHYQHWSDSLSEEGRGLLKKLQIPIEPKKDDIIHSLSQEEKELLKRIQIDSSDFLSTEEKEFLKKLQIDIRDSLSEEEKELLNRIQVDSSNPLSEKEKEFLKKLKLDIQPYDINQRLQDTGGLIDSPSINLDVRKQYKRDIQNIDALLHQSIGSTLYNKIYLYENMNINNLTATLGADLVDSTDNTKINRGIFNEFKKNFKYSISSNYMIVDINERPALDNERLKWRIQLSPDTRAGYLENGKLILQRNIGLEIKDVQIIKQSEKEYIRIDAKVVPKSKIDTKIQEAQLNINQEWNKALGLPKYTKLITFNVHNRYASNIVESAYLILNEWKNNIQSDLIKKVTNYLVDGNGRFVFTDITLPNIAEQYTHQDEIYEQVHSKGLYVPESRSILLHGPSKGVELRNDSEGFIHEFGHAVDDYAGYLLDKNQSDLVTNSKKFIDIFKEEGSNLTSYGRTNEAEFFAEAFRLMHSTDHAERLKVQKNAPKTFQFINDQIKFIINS
PfHsp40 yeast – compounds rescuing yeast from Plasmodium falciparum HSP40 toxicity; growth rescue, % at 12.5 µM; actives 0.68% (n = 340,000); S. cerevisiae expressing PfHsp40, growth rescue, ATP luminescence; in the data active = growth rescue above about 28%, passing the limit was not always enough; inconclusive = no clear call, values can overlap the other calls;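 note: yeast W303a lacking pdr1 and pdr3 grown in galactose medium; growth measured after three days at 30 °C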
BoNT A protease – blocks Botulinum neurotoxin A light chain protease; multiplex microsphere protease substrate cleavage, flow cytometry; AID 588499; actives 0.17% (n = 360,000); inhibition, % at 10 µM; note: plate controls were buffer without enzyme for full effect and enzyme alone for no effect
BoNT F protease – BoNT F light chain protease inhibition. Multiplex microsphere protease cleavage assay, flow cytometry. inhibition, % at 10 µM. actives 0.22% (n = 360,000). AID 588497; in the data active = inhibition above about 35%, passing the limit was not always enough; inconclusive = no clear call, values can overlap the other calls; note: plate controls were buffer without enzyme for full effect and enzyme alone for no effect
BoNT-A LC CP1 – BoNT/A light chain protease inhibition | actives 3% (n = 720) | inhibition, % at 10 µM | shares compounds with BoNT F protease | multiplex microsphere protease assay, flow cytometry; in the data active = inhibition above about 32%
BoNT-F LC CP1 – inhibitors of Botulinum neurotoxin F light chain protease; shares compounds with BoNT F protease; multiplex microsphere protease cleavage assay, flow cytometry; inhibition, % at 10 µM; 720 tested, under 10 active; AID 602140; call rule not given here
Anthrax LF CP1 – Bacillus anthracis lethal factor protease inhibition; shares compounds with BoNT F protease; multiplex microsphere protease cleavage assay, LF; inhibition, % at 10 µM; 720 tested, under 10 active; call rule not given here
An asterisk follows results filed as active; ? = inconclusive; nt = no result shown. Cut-off read from the data, not from the text of the source, unless noted: active = inhibition above about 30%; inconclusive = no clear call, values can overlap the other calls; inactive = below that.

SMILES	MazF activator	Autofluor counter	Anthrax LF inh2	PfHsp40 yeast	BoNT A protease	BoNT F protease	BoNT-A LC CP1	BoNT-F LC CP1	Anthrax LF CP1
COc1ccc(C(=O)Nc2ccc3c(c2)nc2n3CCSC2)cc1	3	4353	2	2	7	38*	0	-1	-5
COc1ccc(OC)c(CN2CCN(C(=O)CCNC(=O)c3ccc(Br)cc3)CC2)c1	2	?	-2	0	34*	1	0	2	0
CCOC(=O)C1C(=O)NC(c2ccccc2)=NC1c1ccc(C(C)C)cc1 (stereo unspecified)	-6	4678	1	1	0	?	nt	nt	nt
Cc1ccc2oc(C(=O)Nc3cc(C)on3)c(C)c2c1	-14	3666	-1	0	0	-3	nt	nt	nt
N#Cc1ccc(-c2ccco2)nc1SCC(=O)c1ccc(Cl)cc1	-114	3776	41*	1	55*	?	18	-3	12
c1ccc2c(C3=NNC(=NC4CC4)SC3)c[nH]c2c1	4	4586	12	0	41*	-10	7	-19	9
CCCC(CCC)c1nc2ccncc2[nH]1	-18	2311	0	0	3	41*	2	2	2
CCCCC(=O)NCc1ccc2c(c1)cc(C)n2C	-6	10959	47*	-1	43*	17	2	-5	-1
Cn1c(=O)c(/C=C/c2ccccc2)nc2ccccc21	3	2731	16	0	49*	3	40*	7	21
Cc1cccc(C(C)C)c1NC(=O)C1CN(S(=O)(=O)c2ccccc2)CCN1S(=O)(=O)c1ccccc1 (stereo unspecified)	-3	6056	37*	0	38*	14	2	-4	0
c1ccc2c(c1)nc(NCc1ccc3c(c1)OCO3)n2CCN1CCOCC1	1	2649	-1	0	0	2	nt	nt	nt
CCSc1nnc(-c2sc3nnc(-c4ccccc4)c(-c4ccccc4)c3c2N)o1	-128	5874	56*	-1	80*	52*	86*	27	40*
CC(C)N(C)Cc1cn(C)nc1-c1ccc(Oc2ccccc2)cc1	14	3249	0	-2	-2	36*	0	-6	1
CCOC(=O)c1c(NC(=O)c2ccc(C)cc2)sc2c1CC(C)(C)OC2	11	2757	-3	-1	0	-11	nt	nt	nt
O=C(NCc1cccc(Cl)c1)N1CCN(S(=O)(=O)c2ccccc2F)CC1	8	3551	-7	1	6	69*	0	-7	4
Cc1cc(C(=O)O)sc1C	-13	7884	3	-1	6	36*	-1	-3	-4
O=C(NCc1ccccc1)c1cc(-c2ccco2)on1	1	12011	-4	1	0	-4	nt	nt	nt
Cc1ccc2nc(Cl)c(/C=C/C(=O)c3ccco3)cc2c1	-29	6767	2	1	-1	-6	nt	nt	nt
Cc1ccc(NC(=O)CCc2ccc(C)o2)c(Br)c1	-9	3907	-12	0	3	91*	0	-2	-3
CC(C)CCn1c(-c2nonc2N)nc2ccccc21	0	3532	-7	-2	1	32	-1	-4	-2
O=C(c1ccncc1)c1ccc(N2CCN(C3CC(=O)N(Cc4cccs4)C3=O)CC2)cc1 (stereo unspecified)	-5	5581	-1	0	-2	-12	nt	nt	nt
CCC(C)(C)n1nnnc1C(C(C)C)N(Cc1ccco1)Cc1cc2cc3c(cc2[nH]c1=O)OCO3 (stereo unspecified)	-2	10857	-17	1	33*	38*	0	1	-7
CSc1nc(Oc2ccc(F)cc2F)cc(C(F)(F)F)n1	10	3385	3	-1	1	41*	0	-8	-3
O=C(CCS(=O)(=O)c1ccc(Cl)cc1)Nc1nc(-c2cccnc2)cs1	-35	4871	4	-1	51*	4	0	-6	2
O=C(CCCCn1c(=O)c2ccccc2n(CC(=O)NC2CCCC2)c1=O)NC1CCCC1	1	4843	1	0	0	-13	nt	nt	nt
SMILES	MazF activator	Autofluor counter	Anthrax LF inh2	PfHsp40 yeast	BoNT A protease	BoNT F protease	BoNT-A LC CP1	BoNT-F LC CP1	Anthrax LF CP1
CCN(CC)C(=O)C(Sc1ccccc1)c1ccccc1 (stereo unspecified)	3	?	?	-1	19	57*	-1	-4	-3
O=C1CN(C(=O)c2ccc(Cl)c([N+](=O)[O-])c2)c2ccccc2N1	7	3053	32*	-1	1	6	0	0	1
COCCCN1C(=O)C(CC(=O)NC2CCCCC2)CC(C(=O)N2CCOCC2)=C1C (stereo unspecified)	4	3577	-4	nt	0	-1	nt	nt	nt
CC(C)CNS(=O)(=O)c1ccc(CCC(=O)NC2CCCCC2)cc1	14	3071	59*	20	-1	11	-1	-5	-1
O=C(O)c1cc(-c2c[nH]c3ccccc23)nc2ccc3ccccc3c12	-12	2105	1	-2	1	2	nt	nt	nt
O=[N+]([O-])c1cccc(-c2cn3nc(-c4ccccc4)c(-c4ccccc4)nc3n2)c1	-1	4123	33*	1	67*	48*	40*	10	24
O=C(Cn1cnc2sc(-c3ccccc3)cc2c1=O)NCCc1ccccc1	-28	4551	0	0	1	45*	1	2	2
COc1cccc(-n2nnc3c(=O)n(Cc4cccc(C)c4)cnc32)c1	6	5511	-7	-2	0	-2	nt	nt	nt
Cc1ccc(NC(=O)C2CCN(C(=O)NCc3ccccc3)CC2)cc1C	11	4459	-4	-1	0	2	nt	nt	nt
Nc1ncc(Br)cc1S(=O)(=O)Nc1ccccc1F	-4	4783	0	0	0	2	nt	nt	nt
CCc1nc(SCC(=O)NCCc2ccccc2)n[nH]1	9	3454	-6	-1	1	35*	1	0	3
OC(CNC1Cc2ccccc2C1)c1ccccc1 (stereo unspecified)	-2	2820	-5	1	4	36*	-1	-3	0
COc1ccc(OCC(=O)Nc2nonc2NC(=O)COc2ccc(OC)cc2)cc1	5	5064	-2	1	-2	-16	nt	nt	nt
CN(C)CCOC(=O)c1ccc2[nH]c3c(c2c1)CSCC3	22	5056	-9	-2	2	-27	nt	nt	nt
CCOc1ccc(OC(=O)C(CCS(C)(=O)=O)N2C(=O)c3ccccc3C2=O)cc1 (stereo unspecified)	-11	9598	-11	-1	0	2	nt	nt	nt
